From PubChem BioAssay (NCATS)
A number with no mark means an inactive call. Inconclusive results are not listed. Activity calls are given as the source filed them. Unless noted, calls come from the whole dose curve; as a rule, active = well fitted curve in the direction sought with a large enough effect; inconclusive = small, poorly fitted or top-dose-only effect, or another doubt; inactive = no such curve, though single readings can be large; an effect the other way counts as inactive or inconclusive.

What was measured:
[1] = molecular target: Lysosomal acid glucosylceramidase (Homo sapiens) (UniProt P04062); assay: Glucocerebrosidase-p2 (AID 348; in the data active = potency below about 10 µM; note: potency is the fitted concentration of half-maximal effect); conditions: purified GBA, blue fluorogenic substrate, 40 min
Sequence of Lysosomal acid glucosylceramidase (Homo sapiens) (P04062 whole entry, looked up): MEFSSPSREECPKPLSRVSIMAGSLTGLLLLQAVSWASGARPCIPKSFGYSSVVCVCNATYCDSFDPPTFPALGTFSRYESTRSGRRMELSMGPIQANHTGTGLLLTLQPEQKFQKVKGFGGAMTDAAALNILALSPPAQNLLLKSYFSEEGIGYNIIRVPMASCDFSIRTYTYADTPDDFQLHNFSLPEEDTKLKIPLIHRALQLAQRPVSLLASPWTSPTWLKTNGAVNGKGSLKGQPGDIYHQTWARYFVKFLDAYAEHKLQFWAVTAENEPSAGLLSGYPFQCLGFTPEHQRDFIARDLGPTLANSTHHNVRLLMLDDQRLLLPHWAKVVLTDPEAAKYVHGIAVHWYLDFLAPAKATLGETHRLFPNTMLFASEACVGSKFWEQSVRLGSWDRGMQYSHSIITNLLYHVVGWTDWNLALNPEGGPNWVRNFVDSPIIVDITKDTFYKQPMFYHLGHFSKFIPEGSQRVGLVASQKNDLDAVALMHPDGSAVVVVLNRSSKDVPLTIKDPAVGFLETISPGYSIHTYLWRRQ
How it was run: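 Compounds titrated from 0.6 nM upwards against 0.2 nM enzyme in pH 5.9 citric acid/KH2PO4, taurocholate, tween-20; blue fluorogenic substrate 80 uM, 40 min room temperature, stopped and read Ex 365/Em 440 for AC50.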

[2] = molecular target: Cytochrome P450 1A2 (Homo sapiens) (UniProt P05177); assay: p450-cyp1a2 (AID 410; calls by dose curve; note: potency is the fitted concentration of half-maximal effect); conditions: recombinant CYP1A2, luciferin-ME demethylation, luminescence; series mostly up to 57 µM
Sequence of Cytochrome P450 1A2 (Homo sapiens) (P05177 whole entry, looked up): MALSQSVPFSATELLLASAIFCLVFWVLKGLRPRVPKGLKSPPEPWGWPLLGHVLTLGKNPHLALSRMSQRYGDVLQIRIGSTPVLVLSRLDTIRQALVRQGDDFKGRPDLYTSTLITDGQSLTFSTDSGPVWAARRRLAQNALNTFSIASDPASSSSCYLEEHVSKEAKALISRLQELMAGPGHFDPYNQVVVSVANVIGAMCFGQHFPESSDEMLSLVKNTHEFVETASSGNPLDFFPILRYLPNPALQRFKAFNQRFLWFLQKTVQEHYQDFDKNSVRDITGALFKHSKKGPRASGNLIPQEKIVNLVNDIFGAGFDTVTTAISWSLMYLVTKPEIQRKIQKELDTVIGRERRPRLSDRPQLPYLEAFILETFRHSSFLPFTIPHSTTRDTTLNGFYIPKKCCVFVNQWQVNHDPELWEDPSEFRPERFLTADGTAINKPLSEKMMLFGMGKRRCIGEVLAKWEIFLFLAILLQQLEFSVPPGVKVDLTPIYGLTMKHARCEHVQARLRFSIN
How it was run: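 Inhibition was calculated relative to 57 uM furafylline (full inhibition). The reaction used human CYP1A2 at 20nM with Luciferin-ME at its Km, 100uM, driven by an NADPH-regenerating system for 60 min at room temperature.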

[3] = NFAT Signaling Pathway (AID 444; active = well fitted curve in either direction with a large enough effect, not every such curve was filed as active;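 note: carbachol stimulus at about its EC50 of 1 µM final; % is set by controls: 0 for no effect and ±100 for the full control effect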); conditions: Jurkat NFAT-bla M1, carbachol, beta-lactamase ratio, 5 h; at 7.69 µM (top of the series) unless noted
How it was run: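 Jurkat cells with NFAT-driven β-lactamase reporter and co-expressed M1 receptor, stimulated with carbachol (final 1 uM, ~EC50), compound titration, 5 h at 37 °C. CCF4 loaded 1 h at RT; 460/530 nm ratio gave %activity and AC50.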

[4] = Stat Signaling Pathway (AID 446; active = well fitted curve in either direction with a large enough effect, not every such curve was filed as active;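 note: ME-180 cervical cancer cells given 40 pM IL-6 alongside compound; SIE-controlled beta-lactamase reporter measured as 460/530 nm FRET emission ratio; % is set by controls: 0 for no effect and ±100 for the full control effect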); conditions: ME-180 SIE beta-lactamase reporter, IL-6 stimulated, 5 h; at 7.69 µM (top of the series) unless noted
How it was run: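 ME-180 cells carrying a SIE-driven beta-lactamase reporter are stimulated with 40 pM IL-6 for 5 h at 37C in the presence of compound. The 460/530 nm FRET substrate ratio is read after 2.5 h at RT. Data are normalised to 300 pM IL-6 and to 125 nM JAK inhibitor controls.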

[5] = molecular target: Glucocorticoid receptor (Homo sapiens) (UniProt P04150); assay: GR-GFP Redistribution (AID 450;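 active = compounds whose dose series gives a full or clear partial fitted curve of increased nuclear translocation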; note: potency is the fitted concentration of half-maximal effect); conditions: U2OS GR-GFP nuclear translocation, laser cytometry, 2 h
Sequence of Glucocorticoid receptor (Homo sapiens) (P04150 whole entry, looked up, the tested form may be a part): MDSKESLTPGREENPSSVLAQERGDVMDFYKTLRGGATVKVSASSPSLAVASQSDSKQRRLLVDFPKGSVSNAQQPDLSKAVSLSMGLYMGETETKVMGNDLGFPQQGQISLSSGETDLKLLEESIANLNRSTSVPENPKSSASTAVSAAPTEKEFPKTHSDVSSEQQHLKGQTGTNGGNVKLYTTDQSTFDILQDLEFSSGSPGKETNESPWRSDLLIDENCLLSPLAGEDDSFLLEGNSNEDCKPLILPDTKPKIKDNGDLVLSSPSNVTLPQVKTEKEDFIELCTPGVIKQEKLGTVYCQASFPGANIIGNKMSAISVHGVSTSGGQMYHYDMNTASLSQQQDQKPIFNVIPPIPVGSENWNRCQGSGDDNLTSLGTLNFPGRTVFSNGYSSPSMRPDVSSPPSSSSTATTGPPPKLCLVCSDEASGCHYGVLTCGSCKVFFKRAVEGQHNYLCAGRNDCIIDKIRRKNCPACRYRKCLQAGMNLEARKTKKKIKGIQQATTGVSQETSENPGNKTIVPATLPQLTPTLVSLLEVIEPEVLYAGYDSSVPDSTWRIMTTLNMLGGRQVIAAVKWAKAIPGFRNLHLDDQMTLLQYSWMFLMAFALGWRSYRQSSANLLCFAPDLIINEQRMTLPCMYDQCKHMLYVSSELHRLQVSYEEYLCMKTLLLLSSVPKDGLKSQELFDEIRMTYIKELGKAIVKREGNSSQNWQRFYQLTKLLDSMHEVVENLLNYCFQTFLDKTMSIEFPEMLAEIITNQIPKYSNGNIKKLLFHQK

[6] = molecular target: Glucocorticoid receptor (Homo sapiens) (UniProt P04150); assay: GR-EFC Redistribution (AID 451; calls by dose curve; note: potency is the fitted concentration of half-maximal effect); conditions: CHO-K1 GR-EFC translocation, beta-gal luminescence, 2 h
How it was run: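 CHO-K1 cells expressing nuclear EA and GR-ED fragments of b-gal; compounds titrated up to 46 uM final, 2 h at 37 C. GR nuclear translocation read as complemented b-gal luminescence after 1 h RT detection.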

[7] = molecular target: Mitogen-activated protein kinase 10 (Mus musculus) (UniProt Q61831); assay: JNK3 AlphaScreen Assay (AID 530; active = well fitted curve in either direction with a large enough effect, not every such curve was filed as active;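 note: kinase came from lysate of stimulated human HepG2 cells; signal reports phosphorylation of biotinylated GST-cJun 1-79 at Ser73 with 10 µM ATP; % is set by controls: 0 for no effect and ±100 for the full control effect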); conditions: JNK3 lysate, c-Jun phosphorylation; series mostly up to 57.1 µM
How it was run: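 qHTS format: compounds tested as titrations against IL-1beta/TNF-alpha-activated HepG2 lysate JNK3 with biotin-GST-cJun substrate and 10 uM ATP at room temperature. Loss of anti-phospho-cJun AlphaScreen signal indicates inhibition.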

[8] = molecular target: 3',5'-cyclic-AMP phosphodiesterase 4B (Homo sapiens) (UniProt Q07343); assay: qHTS Assay for Inhibitors of PDE-IV (AID 607; active = well fitted activation curve with a large enough effect in the main read-out, with a control signal flat, not every such curve was filed as active; note: % of control where 0% means no effect); conditions: HEK293 ACTOne CNG channel cells, membrane potential fluorescence; series mostly up to 22.9 µM
Sequence of 3',5'-cyclic-AMP phosphodiesterase 4B (Homo sapiens) (Q07343 whole entry, looked up): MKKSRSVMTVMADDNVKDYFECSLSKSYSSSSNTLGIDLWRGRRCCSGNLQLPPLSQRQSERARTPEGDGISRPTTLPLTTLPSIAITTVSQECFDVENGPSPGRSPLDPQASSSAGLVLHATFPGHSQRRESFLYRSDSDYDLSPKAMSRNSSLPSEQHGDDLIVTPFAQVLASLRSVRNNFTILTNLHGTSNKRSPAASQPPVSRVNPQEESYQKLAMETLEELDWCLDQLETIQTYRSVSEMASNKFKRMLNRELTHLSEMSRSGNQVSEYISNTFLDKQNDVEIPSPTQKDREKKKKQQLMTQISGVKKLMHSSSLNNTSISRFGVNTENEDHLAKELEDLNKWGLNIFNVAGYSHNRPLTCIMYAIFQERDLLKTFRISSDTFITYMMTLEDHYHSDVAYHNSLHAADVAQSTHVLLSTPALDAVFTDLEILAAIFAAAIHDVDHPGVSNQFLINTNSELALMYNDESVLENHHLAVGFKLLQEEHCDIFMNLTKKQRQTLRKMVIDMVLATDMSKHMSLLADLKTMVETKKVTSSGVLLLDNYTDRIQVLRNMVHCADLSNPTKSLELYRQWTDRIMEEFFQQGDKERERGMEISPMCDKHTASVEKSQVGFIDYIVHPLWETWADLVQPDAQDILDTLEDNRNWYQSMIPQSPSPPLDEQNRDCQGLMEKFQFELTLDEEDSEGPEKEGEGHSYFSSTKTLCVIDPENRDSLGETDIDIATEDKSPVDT
How it was run: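 HEK293 ACTOne cells with CNG channel (1000/well), endogenous PDE4; membrane potential dye, compounds up to 22.9 uM final. Fluorescence Ex 535/Em 590; RO 20-1724 (100 uM final) as reference.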

[9] = molecular target: Cytochrome P450 3A4 (Homo sapiens) (UniProt P08684); assay: qHTS Assay for Activators of Cytochrome P450 3A4 (AID 885); conditions: recombinant CYP3A4, Luciferin-PPXE luminescence, 60 min; series mostly up to 57.1 µM; note: nearly all actives have a fitted effect of over 65% in size
Sequence of Cytochrome P450 3A4 (Homo sapiens) (P08684 whole entry, looked up): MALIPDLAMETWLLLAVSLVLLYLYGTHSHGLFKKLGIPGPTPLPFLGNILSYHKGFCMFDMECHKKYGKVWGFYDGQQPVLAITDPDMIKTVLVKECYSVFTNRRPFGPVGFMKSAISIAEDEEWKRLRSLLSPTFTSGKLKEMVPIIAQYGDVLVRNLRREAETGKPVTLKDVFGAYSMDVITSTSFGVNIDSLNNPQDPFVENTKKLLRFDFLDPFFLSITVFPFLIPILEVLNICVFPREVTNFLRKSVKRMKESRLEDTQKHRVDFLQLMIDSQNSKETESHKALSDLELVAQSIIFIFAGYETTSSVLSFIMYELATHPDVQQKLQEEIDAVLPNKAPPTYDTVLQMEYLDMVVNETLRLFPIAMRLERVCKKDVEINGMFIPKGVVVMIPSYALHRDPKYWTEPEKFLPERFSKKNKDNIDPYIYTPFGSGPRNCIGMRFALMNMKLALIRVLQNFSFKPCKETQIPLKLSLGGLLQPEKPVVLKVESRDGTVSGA
How it was run: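 Human CYP3A4 (20 nM) with Luciferin-PPXE at 25 uM (its KM) in 200 mM KPO4; 10 min compound preincubation, then NADPH regeneration and 60 min reaction at RT. Luciferin read by luminescence; normalized to 57 uM ketoconazole full inhibition.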

[10] = molecular target: Dual specificity protein kinase CLK4 (Homo sapiens) (UniProt Q9HAZ1); assay: qHTS Assay for Inhibitors of CDC-like Kinase 4 (Kinase-Glo Assay) (AID 1770); conditions: recombinant Clk4, Kinase-Glo ATP depletion luminescence; series mostly up to 66.7 µM; note: nearly all actives have a fitted effect of over 65% in size; note: potency is the fitted concentration of half-maximal effect
Sequence of Dual specificity protein kinase CLK4 (Homo sapiens) (Q9HAZ1 whole entry, looked up): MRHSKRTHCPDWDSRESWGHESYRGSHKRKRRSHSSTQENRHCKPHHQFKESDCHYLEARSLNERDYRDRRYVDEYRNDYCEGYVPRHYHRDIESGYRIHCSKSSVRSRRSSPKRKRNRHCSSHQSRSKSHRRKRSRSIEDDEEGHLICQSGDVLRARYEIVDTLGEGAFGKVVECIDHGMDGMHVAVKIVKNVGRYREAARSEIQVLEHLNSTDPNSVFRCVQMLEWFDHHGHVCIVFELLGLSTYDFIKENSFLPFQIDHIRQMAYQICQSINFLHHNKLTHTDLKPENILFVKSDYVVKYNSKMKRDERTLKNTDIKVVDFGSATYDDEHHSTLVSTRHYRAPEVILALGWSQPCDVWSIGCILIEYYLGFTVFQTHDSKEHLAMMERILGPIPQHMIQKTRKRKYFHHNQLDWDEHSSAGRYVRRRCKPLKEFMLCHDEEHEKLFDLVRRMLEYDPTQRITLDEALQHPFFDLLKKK
How it was run: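 Inhibition was judged from remaining ATP, measured by Ultra-Glo luciferase bioluminescence after Clk4 (25 nM) had acted on RS peptide at 1 uM ATP for 4.5 hours, room temperature.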

[11] = molecular target: Dual specificity protein kinase CLK4 (Homo sapiens) (UniProt Q9HAZ1); assay: qHTS Assay for Inhibitors of CDC-like Kinase 4 (ADP-Glo Assay) (AID 1771); conditions: recombinant CLK4, ADP-Glo luminescence; series mostly up to 80 µM; note: nearly all actives have a fitted effect of over 70% in size; note: potency is the fitted concentration of half-maximal effect
How it was run: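 Kinase reaction: Clk4 at 25 nM, RS repeat peptide substrate at 100 uM, ATP at 1 uM, 1 hr, room temperature. Product ADP detected as luciferase signal via ADP-Glo.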

[12] = molecular target: Dual specificity protein kinase CLK4 (Homo sapiens) (UniProt Q9HAZ1); assay: qHTS Assay for Inhibitors of CDC-like Kinase 4 (ADP-FP Assay) (AID 1795); conditions: Transcreener ADP fluorescence polarization; series mostly up to 50 µM; note: nearly all actives have a fitted effect of over 60% in size; note: potency is the fitted concentration of half-maximal effect
How it was run: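 Inhibition of ADP formation by 6.25 nM Clk4 is measured using 1 uM ATP and 100 uM RS repeat peptide over one hour. Produced ADP displaces a fluorescent tracer from antibody, lowering polarization.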

[13] = molecular target: Ubiquitin carboxyl-terminal hydrolase 1 (Homo sapiens) (UniProt O94782); assay: Inhibitors of USP1/UAF1: Pilot qHTS (AID 504865); conditions: purified USP1/UAF1, Ub-rhodamine cleavage fluorescence; series mostly up to 54.9 µM;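 note: rhodamine fluorescence freed from ubiquitin-rhodamine substrate followed over time; top concentration of the series differs between compounds; % is set by controls: 0 for no effect and ±100 for the full control effect; nearly all actives have a fitted effect of over 35% in size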
Sequence of Ubiquitin carboxyl-terminal hydrolase 1 (Homo sapiens) (O94782 whole entry, looked up): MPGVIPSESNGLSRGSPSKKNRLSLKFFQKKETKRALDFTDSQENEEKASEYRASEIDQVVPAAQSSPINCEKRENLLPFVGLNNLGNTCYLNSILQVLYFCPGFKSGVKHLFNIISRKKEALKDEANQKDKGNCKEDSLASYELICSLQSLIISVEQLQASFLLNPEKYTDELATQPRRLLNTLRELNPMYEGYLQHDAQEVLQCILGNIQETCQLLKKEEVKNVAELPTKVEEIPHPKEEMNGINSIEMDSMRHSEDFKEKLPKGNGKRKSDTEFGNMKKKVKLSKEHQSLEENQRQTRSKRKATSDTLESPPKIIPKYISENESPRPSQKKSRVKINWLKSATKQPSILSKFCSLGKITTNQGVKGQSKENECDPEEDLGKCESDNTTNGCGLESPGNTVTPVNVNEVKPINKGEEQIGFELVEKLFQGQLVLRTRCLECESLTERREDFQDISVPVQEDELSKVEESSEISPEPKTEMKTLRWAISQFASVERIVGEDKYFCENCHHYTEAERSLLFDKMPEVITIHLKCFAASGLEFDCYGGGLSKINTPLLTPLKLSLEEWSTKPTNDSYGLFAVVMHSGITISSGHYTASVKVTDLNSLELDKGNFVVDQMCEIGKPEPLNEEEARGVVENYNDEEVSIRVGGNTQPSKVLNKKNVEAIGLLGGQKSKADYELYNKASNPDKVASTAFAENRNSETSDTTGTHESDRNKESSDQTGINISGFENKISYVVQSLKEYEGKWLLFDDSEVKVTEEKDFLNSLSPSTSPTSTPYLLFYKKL
How it was run: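 Kinetic fluorescence assay: 1nM USP1/UAF1, 15 min compound preincubation, then 150nM Ub-Rho; 480/540 nm.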

[14] = Primary qHTS for small molecule stabilizers of the endoplasmic reticulum resident proteome: Secreted ER Calcium Modulated Protein (SERCaMP) assay (AID 1508630); conditions: SH-SY5Y GLuc-SERCaMP (Gaussia luciferase released on ER calcium loss) secretion, thapsigargin, luminescence; series mostly up to 38.4 µM; note: % is set by controls: 0 for no effect and ±100 for the full control effect
How it was run: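 GLuc-SERCaMP-expressing SH-SY5Y cells, pretreated 16 h with compound, are challenged with thapsigargin to empty ER calcium stores; after 4 h, coelenterazine is added directly to the medium and luminescence is imaged.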

[15] = molecular target: Cytochrome P450 3A4 (Homo sapiens) (UniProt P08684); assay: qHTS Assay for Inhibitors and Substrates of Cytochrome P450 3A4 (AID 884); conditions: recombinant CYP3A4, Luciferin-PPXE luminescence; series mostly up to 57.1 µM; note: potency is the fitted concentration of half-maximal effect; nearly all actives have a fitted effect of over 50% in size
How it was run: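 20 nM human CYP3A4 with 25 uM Luciferin-PPXE (at KM) in 200 mM KPO4, preincubated 10 min with compound; NADPH regeneration started a 60 min RT reaction. Luciferin detected by luminescence, normalized to 57 uM ketoconazole as full inhibition.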

[16] = molecular target: Cytochrome P450 2C9 (Homo sapiens) (UniProt P11712); assay: qHTS Assay for Inhibitors and Substrates of Cytochrome P450 2C9 (AID 883); conditions: recombinant CYP2C9, luciferin-H luminescence, 60 min; series mostly up to 57.1 µM; note: potency is the fitted concentration of half-maximal effect; nearly all actives have a fitted effect of over 60% in size
Sequence of Cytochrome P450 2C9 (Homo sapiens) (P11712 whole entry, looked up): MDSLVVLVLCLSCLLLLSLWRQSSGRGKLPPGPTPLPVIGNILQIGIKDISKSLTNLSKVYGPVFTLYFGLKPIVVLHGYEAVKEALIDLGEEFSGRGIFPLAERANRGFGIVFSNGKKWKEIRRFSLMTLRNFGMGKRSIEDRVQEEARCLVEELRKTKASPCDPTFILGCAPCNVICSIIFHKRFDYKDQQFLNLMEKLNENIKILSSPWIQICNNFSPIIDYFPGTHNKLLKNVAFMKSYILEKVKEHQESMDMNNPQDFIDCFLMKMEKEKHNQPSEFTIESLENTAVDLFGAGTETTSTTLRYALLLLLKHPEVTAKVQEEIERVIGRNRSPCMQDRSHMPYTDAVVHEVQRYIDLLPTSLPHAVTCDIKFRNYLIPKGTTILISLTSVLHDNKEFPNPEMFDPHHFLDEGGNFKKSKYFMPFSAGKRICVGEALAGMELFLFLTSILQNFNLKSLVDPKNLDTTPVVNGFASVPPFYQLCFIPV
How it was run: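 Signal: luciferase luminescence reporting luciferin produced by CYP2C9. Conditions: 10nM enzyme, Luciferin-H 100uM at KM, 25mM KPO4, 37C, 60 min NADPH-driven reaction. Reference: 57uM sulphaphenazole as 100% inhibition.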

[17] = qHTS Assay for Identification of Small Molecule Agonists for Hypoxia Response Element Signaling Pathway (AID 914; active = well fitted activation curve with a large enough effect in the signal ratio, with a control signal flat, not every such curve was filed as active; the % refers to the signal ratio; note: potency is the fitted concentration of half-maximal effect); conditions: ME-180 HRE-bla reporter, beta-lactamase ratio, CoCl2, 17 h; activation: hits give high values
How it was run: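 ME-180 cells carrying an HRE-driven beta-lactamase reporter were treated with compounds in a titration series plus an EC50 level of CoCl2 for 17 h at 37 degrees Celsius; CCF4 readout as the 460nm/530nm ratio gave AC50 values.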

[18] = AP1 Signaling Pathway (AID 357; active = well fitted curve in either direction with a large enough effect, not every such curve was filed as active; note: % is set by controls: 0 for no effect and ±100 for the full control effect); conditions: ME-180 (cervical carcinoma) AP-1-bla reporter, EGF-induced, beta-lactamase ratio, 5 h; at 7.69 µM (top of the series) unless noted
How it was run: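 In this screen, ME-180 cells in Opti-MEM with 0.5% dialyzed FBS received EC50 EGF and compound titrations for 5 h. AP-1 reporter beta-lactamase was detected via CCF4 ratio, giving AC50 for positive and negative modulators.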

[19] = molecular target: Cytochrome P450 2C19 (Homo sapiens) (UniProt P33261); assay: qHTS Assay for Inhibitors and Substrates of Cytochrome P450 2C19 (AID 899); conditions: recombinant CYP2C19, luciferin-H EGE luminescence; series mostly up to 57.1 µM; note: potency is the fitted concentration of half-maximal effect; nearly all actives have a fitted effect of over 60% in size
How it was run: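 Signal comes from luciferase acting on luciferin released by CYP2C19-mediated hydroxylation of Luciferin-H EGE, 10uM (KM). Assay mix: 5nM enzyme, 50mM KPO4; 60 min at 37C with NADPH regeneration. Data normalized against 57uM ketoconazole.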

SMILES	Potency [1]	Potency [2]	activity change, negative = inhibition [3]	activity, negative = inhibition [4]	Potency [5]	Potency [6]	Potency [7]	Potency [8]	Potency [9]	Potency [10]	Potency [11]	Potency [12]	Potency [13]	outcome [14]	Potency [15]	Potency [16]	Potency [17]	activity change, negative = inhibition [18]	Potency [19]
COc1ccc(Oc2ncc3nc(-c4ccc(F)cc4)c(=O)n(Cc4cccs4)c3n2)cc1	> 11.4 µM	5.01 µM (active)	-29.2%	-8.36%	> 9.22 µM	> 46 µM	inactive	inactive	inactive	inactive	inactive	inactive	inactive	inactive					
Fc1ccc(Nc2ncnc3ccc(-c4ccoc4)cc23)cc1	> 11.4 µM	1 µM (active)	10.4%	-22.9%	> 46 µM	> 46 µM	inactive		inactive	0.631 µM (active)	0.708 µM (active)	355 nM (active)	inactive	inactive					
CS(=O)(=O)Nc1cccc(-c2ccc3ncnc(N4CCOCC4)c3c2)c1	> 11.4 µM	12.6 µM (active)		-11.8%	> 46 µM	> 46 µM	inactive			7.94 µM (active)	6.31 µM (active)	7080 nM (active)	inactive	inactive	7.94 µM (active)				
Cn1cc(-c2nc3cnc(N4CCNCC4)nc3n(Cc3ccc(F)cc3)c2=O)c2ccccc21	> 11.4 µM	20 µM (active)	68.4% [activator] (active)		> 9.22 µM	> 46 µM		inactive	inactive	inactive	inactive	inactive		inactive					
Cn1cc(-c2nc3cnc(Oc4cccc(Cl)c4)nc3n(C3CC3)c2=O)c2ccccc21	> 11.4 µM	12.6 µM (active)	6.59%	9.54%	> 9.22 µM	> 46 µM	inactive			inactive	inactive	inactive	inactive	inactive					
c1cncc(-c2cc(-n3ccnc3)ncn2)c1	> 11.4 µM	0.1 µM (active)	4.07%	14.8%	> 46 µM	> 46 µM	inactive	inactive	inactive	0.794 µM (active)	0.708 µM (active)	501 nM (active)	inactive	inactive	1.58 µM (active)				
CN(C)c1ncc2nc(-c3ccccc3)c(=O)n(CCc3ccccc3)c2n1	> 11.4 µM	20 µM (active)			> 9.22 µM	> 46 µM		inactive		inactive	inactive	inactive	inactive	inactive		631 nM (active)	3.16 µM (active)		
Cn1c(=O)c(CCc2ccccc2)nc2cnc(Nc3ccccc3)nc21	> 11.4 µM	1.26 µM (active)	1.9%	-11.6%	> 9.22 µM	> 46 µM	inactive		inactive	inactive	inactive	inactive	inactive	inactive					
CCNc1ncc2nc(-c3ccc(OC)cc3)c(=O)n(CCc3ccccc3)c2n1	> 11.4 µM			122% [activator] (active)	> 9.22 µM	> 46 µM	inactive			inactive	inactive	inactive	inactive	inactive			0.501 µM (active)	107% [activator] (active)	
CN(C)c1ccc(-c2cncnc2Nc2ccc(F)cc2)cc1	> 11.4 µM	0.501 µM (active)		-2.86%	> 46 µM	> 46 µM				10 µM (active)	10 µM (active)	inactive	inactive	inactive	0.794 µM (active)				
Cn1c(=O)c(-c2ccc(Cl)cc2)nc2cnc(OCc3ccccc3)nc21	> 11.4 µM	0.794 µM (active)	-7.07%	-4.02%	> 9.22 µM	> 46 µM	inactive	inactive		inactive	inactive	inactive	inactive	inactive					
O=c1c(CCc2ccccc2)nc2cncnc2n1Cc1ccccc1Cl	> 11.4 µM	12.6 µM (active)	-6.53%	-12.1%	> 46 µM	> 46 µM	inactive		inactive	inactive	inactive	inactive	inactive	inactive					5.01 µM (active)
c1cncc(-c2cncnc2NCc2cccs2)c1	> 11.4 µM	0.316 µM (active)	23.6%	-4.79%	> 46 µM	> 46 µM	inactive	inactive	inactive	inactive	inactive	inactive	inactive	inactive	2 µM (active)				
